High-throughput results from PubChem.
miR-122 inh: activators of miR-122 sensor in Huh7 cells; Huh7 psiCHECK-miR122 Renilla luciferase sensor, 48 h; activation, % at 12.5 µM; 340,000 compounds, 0.14% hits; AID 623901;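 active = mean activation of 30% or more, with every replicate also reaching 30%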;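 also: higher luciferase signal means stronger suppression of miR-122 activity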
Of the large screens only hits and unclear results are named; the others gave an inactive call. The sample as a whole holds a higher share of hits than the screen did.

C[C@H](CO)N1C[C@H](C)[C@H](CN(C)S(C)(=O)=O)Oc2cc(C#Cc3ccc(F)cc3)ccc2S1(=O)=O	none
CO[C@H]1CN(C)C(=O)c2ccc(NC(=O)Nc3ccc(Cl)cc3)cc2OC[C@H](C)N(C)C[C@H]1C	none
CC(C)CC#Cc1cnc2c(c1)C(=O)N([C@@H](C)CO)C[C@@H](C)[C@H](CN(C)C(=O)CC1CC1)O2	none
C[C@H](CO)N1C[C@H](C)[C@H](CN(C)C)Oc2ncc(C#CC3CC3)cc2C1=O	none
C/C=C/c1ccc2c(c1)O[C@H](CN(C)C(=O)CC1CC1)[C@@H](C)CN([C@H](C)CO)S2(=O)=O	none
C[C@H]1CN([C@@H](C)CO)C(=O)c2cc(-c3cccc(C(=O)N(C)C)c3)cnc2O[C@H]1CN(C)S(=O)(=O)c1ccc(F)cc1	none
C[C@H](CO)N1C[C@H](C)[C@@H](CN(C)CC2CCCC2)Oc2ncc(C#Cc3cccc(F)c3)cc2C1=O	none
C[C@H](CO)N1C[C@H](C)[C@H](CN(C)C(=O)C2CC2)Oc2ncc(C#Cc3cccc(F)c3)cc2C1=O	none
COc1cccc(-c2cnc3c(c2)C(=O)N([C@H](C)CO)C[C@H](C)[C@@H](CN(C)CC2CCOCC2)O3)c1	none
C[C@H](CO)N1C[C@H](C)[C@H](CN(C)C(=O)c2cccnc2)Oc2ncc(Br)cc2C1=O	none
C[C@H]1CN([C@@H](C)CO)S(=O)(=O)c2ccc(C#CCN(C)C)cc2O[C@@H]1CN(C)C(=O)CN(C)C	none
COc1ccc(-c2cnc3c(c2)C(=O)N([C@H](C)CO)C[C@@H](C)[C@@H](CN(C)Cc2ccccn2)O3)cc1	none
CCn1nc(C)cc1-c1nnc(Sc2ncc([N+](=O)[O-])s2)n1C	miR-122 inh 44.9
C[C@@H]1CN([C@H](C)CO)C(=O)c2cc(NC(=O)Nc3cccc4ccccc34)ccc2O[C@@H]1CN(C)C(=O)Nc1ccccc1	none
C[C@H]1CN([C@@H](C)CO)C(=O)c2cc(-c3cccc(C#N)c3)cnc2O[C@H]1CN(C)Cc1ccccc1	none
C[C@H](CO)N1C[C@H](C)[C@@H](CN(C)CC2CCCCC2)Oc2c(NS(=O)(=O)c3cccs3)cccc2C1=O	miR-122 inh 33.2
C[C@@H]1CN([C@@H](C)CO)C(=O)c2cc(C#CC3CC3)cnc2O[C@@H]1CN(C)C	none
Cc1ccccc1-c1ccc2c(c1)O[C@H](CN(C)C(=O)Nc1ccccc1)[C@H](C)CN([C@H](C)CO)S2(=O)=O	none
CCCC#Cc1ccc2c(c1)O[C@@H](CN(C)C(=O)CC)[C@H](C)CN([C@@H](C)CO)S2(=O)=O	none
C[C@H](CO)N1C[C@H](C)[C@H](CN(C)C(=O)C2CCOCC2)Oc2cc(-c3ccc(C(=O)N(C)C)cc3)ccc2S1(=O)=O	none
C[C@H]1CN([C@@H](C)CO)S(=O)(=O)c2ccc(/C=C/c3ccccc3)cc2O[C@H]1CN(C)C(=O)Nc1cccc(F)c1	none
C[C@@H]1CN([C@H](C)CO)S(=O)(=O)c2ccc(C#Cc3ccccn3)cc2O[C@@H]1CN(C)Cc1cccc(F)c1	none
C[C@H](CO)N1C[C@H](C)[C@H](CN(C)C(=O)c2cccc(F)c2)Oc2ncc(/C=C/c3ccccc3)cc2C1=O	none
COCC(=O)Nc1ccc2c(c1)OC[C@@H](C)N(C(C)=O)C[C@H](C)[C@H](OC)CN(C)C2=O	none
CO[C@H]1CN(C)C(=O)c2cc(NC(=O)Cc3ccccc3)ccc2OC[C@H](C)N(C)C[C@@H]1C	none
COc1ccc(C#Cc2ccc3c(c2)O[C@H](CN(C)C)[C@H](C)CN([C@@H](C)CO)S3(=O)=O)cc1	none
COCC(=O)N(C)C[C@H]1Oc2cc(-c3cccc(F)c3)ccc2S(=O)(=O)N([C@@H](C)CO)C[C@@H]1C	none
CCCC#Cc1cnc2c(c1)C(=O)N([C@@H](C)CO)C[C@H](C)[C@H](CN(C)Cc1cccnc1)O2	none
C/C=C/c1cnc2c(c1)C(=O)N([C@H](C)CO)C[C@@H](C)[C@@H](CN(C)C(=O)Nc1cccc(OC)c1)O2	none
C[C@@H]1CN([C@@H](C)CO)C(=O)c2cc(NC(=O)Nc3ccc(C(F)(F)F)cc3)ccc2O[C@@H]1CN(C)CC1CCCCC1	miR-122 inh 40
CNC(=O)C[C@@H]1CC[C@@H]2[C@H](COc3ccc(NC(=O)NC(C)C)cc3C(=O)N2C)O1	miR-122 inh 53
C[C@H]1CN([C@@H](C)CO)S(=O)(=O)c2ccc(C#Cc3ccccc3F)cc2O[C@H]1CN(C)C(=O)Cc1ccccc1	none
C[C@@H]1CN([C@H](C)CO)C(=O)Cc2cc(N(C)C)ccc2O[C@@H]1CN(C)Cc1ccc(C(=O)Nc2ccccc2N)cc1	none
COc1ccccc1-c1ccc2c(c1)O[C@@H](CN(C)S(=O)(=O)c1ccc(C)cc1)[C@H](C)CN([C@@H](C)CO)S2(=O)=O	none
COc1ccc(S(=O)(=O)N(C)C[C@H]2Oc3ccc(NC(=O)Nc4ccc(C(F)(F)F)cc4)cc3C(=O)N([C@H](C)CO)C[C@H]2C)cc1	none
COc1ccc(-c2ccc3c(c2)O[C@H](CN(C)C(=O)c2ccccc2F)[C@H](C)CN([C@H](C)CO)S3(=O)=O)cc1	none
COCC(=O)N(C)C[C@H]1Oc2cc(-c3ccc(C#N)cc3)ccc2S(=O)(=O)N([C@H](C)CO)C[C@H]1C	miR-122 inh 59.1
